This passage reports cytotoxicity call results from the antibiotic and cytotoxicity screens of Wong et al. (2023).

About 1,500 (3.8%) of roughly 39,000 compounds were called active. Shown is part of a subset that was picked to be rich in actives.

For this assay, the system named is HSkMC (human skeletal muscle cells). As to the kind of experiment: cytotoxicity call (relative viability < 0.9). As to conditions: 10 µM.
Turning to `C[C@@H]1CN([C@@H](C)CO)C(=O)Cc2cc(NC(=O)CCN3CCOCC3)ccc2O[C@H]1CN(C)S(=O)(=O)c1cccs1`, the cytotoxicity call was “inactive”. The value for `C[C@@H]1CN([C@H](C)CO)C(=O)c2cc(NC(=O)Nc3ccc(C(F)(F)F)cc3)ccc2O[C@@H](C)CCCCO[C@@H]1CN(C)S(=O)(=O)c1cn(C)cn1` was “inactive”. The value for `O=C(C[C@H]1CC[C@@H]2[C@H](COC[C@H](O)CN2C(=O)Nc2ccc(Cl)c(Cl)c2)O1)NCc1ccc(Cl)c(Cl)c1` was “inactive”.

In the case of `C[C@@H]1CN([C@@H](C)CO)C(=O)c2cc(NC(=O)Nc3ccc(F)cc3)ccc2O[C@@H](C)CCCCO[C@@H]1CN(C)Cc1ccc(C(=O)O)cc1`, the cytotoxicity call is “inactive”. Regarding `O=C(CN1CCOCC1)N[C@@H]1CC[C@@H](CCNC(=O)C2CCC2)O[C@@H]1CO`, the cytotoxicity call is “inactive”. The value for `C[C@@H]1CN([C@@H](C)CO)C(=O)c2cccc(NC(=O)c3nc4ccccc4s3)c2O[C@@H]1CN(C)Cc1ccc(C(F)(F)F)cc1` was “inactive”. Under `C=CCNC(=O)[C@H]1[C@@H]2C(=O)O[C@@H](c3ccccc3)[C@@H](c3ccccc3)N2[C@@H](c2ccc(OCCO)cc2)[C@]12C(=O)Nc1ccc(C#CC3=CCCCC3)cc12` stands “inactive”; under `C[C@@H]1CCCCO[C@@H](CN(C)Cc2ccc(Cl)c(Cl)c2)[C@H](C)CN([C@H](C)CO)C(=O)c2cc(NS(=O)(=O)c3ccc(Cl)cc3)ccc2O1`, “active”; under `C[C@@H]1CN([C@@H](C)CO)C(=O)c2cc(NC(=O)Nc3ccc(C(F)(F)F)cc3)ccc2O[C@@H](C)CCCCO[C@@H]1CN(C)S(=O)(=O)c1cn(C)cn1`, “inactive”. The value for `C[C@@H]1CN([C@@H](C)CO)C(=O)Cc2cc(NS(=O)(=O)c3ccccc3)ccc2O[C@H]1CN(C)Cc1ccc(Cl)c(Cl)c1` was “active”; that for `NC(=O)c1nc2c(s1)CCNCC2` was “inactive”; that for `CC(C)N1C[C@H](C)[C@@H](CN(C)Cc2ccc(Oc3ccccc3)cc2)Oc2c(NC(=O)C3CCNCC3)cccc2C1=O` was “active”.

With `CN1CCN(c2ccc(OC(F)(F)F)c(Nc3ncc4c(n3)-c3c(c(C(N)=O)nn3CCO)CC4)c2)CC1`, the cytotoxicity call is “active”.

For the compound `C[C@H]1CN([C@@H](C)CO)C(=O)c2cc(NC(=O)Cc3cn(C)c4ccccc34)ccc2O[C@@H]1CN(C)Cc1ccc(Oc2ccccc2)cc1`, the cytotoxicity call was “active”. The value for `C[C@H](CO)N1C[C@H](C)[C@@H](CN(C)Cc2ccc(C(=O)O)cc2)Oc2c(NC(=O)c3ccc(-c4nccs4)cc3)cccc2C1=O` was “inactive”; that for `C[C@H](CO)N1C[C@H](C)[C@H](CN(C)Cc2ccc3c(c2)OCO3)OCCCC[C@H](C)Oc2ccc(NC(=O)Nc3cccc4ccccc34)cc2C1=O` was “active”; that for `C[C@@H]1CN([C@H](C)CO)C(=O)c2cc(NS(=O)(=O)c3ccccc3)ccc2O[C@H]1CN(C)Cc1ccc(Oc2ccccc2)cc1` was “inactive”. Under `C[C@@H]1CN([C@@H](C)CO)C(=O)CCCn2cc(nn2)CO[C@H]1CN(C)C(=O)Nc1cccc(Oc2ccccn2)c1` stands “inactive”. For `COc1ccc(CN(C)C[C@H]2Oc3c(NC(=O)c4ccc(-c5nccs5)cc4)cccc3C(=O)N([C@H](C)CO)C[C@@H]2C)cc1`, the cytotoxicity call is “inactive”. The value for `C[C@@H]1CN([C@@H](C)CO)C(=O)c2cccc(NS(=O)(=O)c3ccc(Cl)cc3)c2O[C@@H]1CN(C)Cc1ccc(-c2ccccc2)cc1` was “active”; that for `C[C@H]1CN([C@@H](C)CO)C(=O)c2cccc(NC(=O)Nc3ccc(C(F)(F)F)cc3)c2O[C@H]1CN(C)Cc1ccc2c(c1)OCO2` was “inactive”; that for `COc1ccc2c3c([nH]c2c1)[C@H](CO)N(C[C@]13CCN(CC1)C(=O)Nc1cccc(c1)F)C(=O)c1ccc(cc1)F` was “inactive”.

Consider `C[C@H](NC(=O)c1c(N)nn2cccnc12)c1cc2cccc(C#Cc3cnn(C)c3)c2c(=O)n1-c1ccccc1`, for which the cytotoxicity call was “active”. Under `COc1ccc(-n2cc(C(=O)NO)nn2)cc1` stands “active”; under `COc1ccc(NC(=O)N(C)C[C@H]2Oc3c(NC(=O)Nc4cccc5ccccc45)cccc3C(=O)N([C@@H](C)CO)C[C@@H]2C)cc1`, “active”. The value for `COc1ccc(NC(=O)N(C)C[C@@H]2OCCCC[C@@H](C)Oc3ccc(NC(=O)Nc4ccc(F)cc4)cc3C(=O)N([C@H](C)CO)C[C@@H]2C)cc1` was “inactive”; that for `COc1ccc(CN(C)C[C@H]2OCCCC[C@H](C)Oc3ccc(NS(=O)(=O)c4ccc(OC)cc4)cc3C(=O)N([C@H](C)CO)C[C@@H]2C)cc1` was “inactive”. Under `C[C@@H]1CCCCO[C@@H](CN(C)Cc2ccncc2)[C@H](C)CN([C@H](C)CO)C(=O)c2cc(NC(=O)Cc3ccccc3)ccc2O1` stands “inactive”. On to `C[C@@H]1CN([C@H](C)CO)C(=O)c2cc(NC(=O)Nc3cccc4ccccc34)ccc2O[C@@H]1CN(C)C(=O)Nc1ccc2c(c1)OCO2`, for which the cytotoxicity call is “inactive”. Under `C[C@H]1CN([C@@H](C)CO)C(=O)c2cccc(NC(=O)Nc3ccc4c(c3)OCO4)c2O[C@H]1CN(C)Cc1ccc(Oc2ccccc2)cc1` stands “inactive”; under `Cn1nnc2c(N3CCC(O)CC3)ncnc21`, “inactive”; under `CC(C)NC(=O)Nc1ccc2c(c1)C(=O)N([C@@H](C)CO)C[C@@H](C)[C@@H](CN(C)S(=O)(=O)c1cccs1)O2`, “inactive”.

As to `CNC(=O)CN1CCN2CCN(CC(=O)NC)CC(=O)[O][Gd]([O]C(=O)C2)[O]C(=O)C1`, the cytotoxicity call is “inactive”. Under `COc1ccc(S(=O)(=O)Nc2ccc3c(c2)C(=O)N([C@@H](C)CO)C[C@H](C)[C@H](CN(C)S(=O)(=O)c2cn(C)cn2)OCCCC[C@@H](C)O3)cc1` stands “inactive”; under `Cc1noc(C)c1NC(=O)Nc1cccc2c1O[C@H](CN(C)Cc1ccc(C(F)(F)F)cc1)[C@H](C)CN([C@H](C)CO)C2=O`, “inactive”. The value for `C[C@H](CO)N1C[C@H](C)[C@@H](CN(C)Cc2ccc(-c3ccccc3)cc2)Oc2ccc(NS(=O)(=O)c3ccccc3)cc2C1=O` was “inactive”; that for `COc1ccc(S(=O)(=O)Nc2ccc3c(c2)C(=O)N([C@H](C)CO)C[C@@H](C)[C@H](CN(C)Cc2ccc(C(F)(F)F)cc2)OCCCC[C@H](C)O3)cc1` was “inactive”. The value for `C[C@@H]1CN([C@@H](C)CO)C(=O)c2cc(NC(=O)CCCN(C)C)ccc2O[C@@H](C)CCCCO[C@H]1CN(C)CC1CCCCC1` was “inactive”. Consider `COC(=O)C1=C(C)NC(C)=C(C(=O)OCCN2CCN(C(c3ccccc3)c3ccccc3)CC2)C1c1cccc([N+](=O)[O-])c1` (configuration not stated), for which the cytotoxicity call is “inactive”.

In the case of `C[C@H]1CN([C@@H](C)CO)C(=O)c2cc(NC(=O)Nc3ccc(C(F)(F)F)cc3)ccc2O[C@@H]1CN(C)Cc1ccncc1`, the cytotoxicity call is “inactive”. Under `C[C@H](CO)N1C[C@H](C)[C@@H](CN(C)C(=O)Nc2ccc3c(c2)OCO3)Oc2c(NC(=O)C3CC3)cccc2C1=O` stands “inactive”; under `C[C@H](CCC(=O)NCCS(=O)(=O)O)[C@H]1CC[C@H]2[C@@H]3[C@H](O)C[C@@H]4C[C@H](O)CC[C@]4(C)[C@H]3C[C@H](O)[C@]12C`, “inactive”; under `C[C@@H]1CN([C@@H](C)CO)C(=O)Cc2cc(NC(=O)Nc3ccc(F)cc3)ccc2O[C@@H]1CN(C)Cc1ccc(-c2ccccc2)cc1`, “inactive”. With `C[C@@H]1CN([C@@H](C)CO)C(=O)c2cc(NS(=O)(=O)c3cn(C)cn3)ccc2O[C@@H]1CN(C)C(=O)Nc1ccc(F)cc1`, the cytotoxicity call is “inactive”.

As for `O=c1[nH][nH]c(=S)n1C1CC1`, the cytotoxicity call is “inactive”.

For the compound `CC(C)(N)c1cn(C2CCN(C(=O)C3CCC(C(C)(C)C)CC3)CC2)nn1` (configuration not stated), the cytotoxicity call is “inactive”. As to `COc1cccc(S(=O)(=O)Nc2ccc3c(c2)[C@H]2C[C@@H](CC(=O)NCc4ccccc4F)O[C@@H](CO)[C@H]2O3)c1`, the cytotoxicity call is “inactive”. Take `CN1C(=O)c2cc(NS(=O)(=O)c3ccc(F)cc3)ccc2OC[C@@H]2O[C@H](CC(=O)NCC(F)(F)F)CC[C@H]21`: the cytotoxicity call was “inactive”.

For the compound `COc1ccc(S(=O)(=O)Nc2ccc3c(c2)C(=O)N([C@@H](C)CO)C[C@@H](C)[C@@H](CN(C)C(=O)Nc2ccc(C(F)(F)F)cc2)OCCCC[C@@H](C)O3)cc1`, the cytotoxicity call was “inactive”. Under `CCN1C(C)(C)CC(Oc2ccc(C(=O)Nc3ccc(NC(=O)Nc4cc(C(C)(C)C)on4)cc3)nc2)CC1(C)C` stands “active”; under `COc1ccc(CN(C)C[C@@H]2Oc3c(NC(=O)c4cc(C)nn4C)cccc3C(=O)N([C@H](C)CO)C[C@H]2C)cc1`, “inactive”; under `Cc1noc(C)c1NC(=O)Nc1ccc2c(c1)C(=O)N([C@H](C)CO)C[C@@H](C)[C@H](CN(C)C(=O)Nc1c(C)noc1C)OCCCC[C@@H](C)O2`, “inactive”.

Turning to `CC(C)(C)OC(=O)NCCOCCOCCOc1ccc(N(C(=O)CCl)[C@@H](C(=O)NCCc2ccccc2)c2cccs2)cc1Cl`, the cytotoxicity call is “active”. As for `NCC[C@@H]1CC[C@@H](NC(=O)C2CCCCC2)[C@@H](CO)O1`, the cytotoxicity call was “inactive”. Under `COc1ccc(NC(=O)Nc2ccc3c(c2)C(=O)N([C@H](C)CO)C[C@@H](C)[C@@H](CN(C)Cc2ccc(Cl)c(Cl)c2)OCCCC[C@H](C)O3)cc1` stands “inactive”; under `Cc1noc(C)c1S(=O)(=O)N(C)C[C@H]1OCCCC[C@@H](C)Oc2ccc(NC(=O)Nc3ccccc3)cc2C(=O)N([C@@H](C)CO)C[C@@H]1C`, “inactive”. Under `C[C@H]1CCCCO[C@H](CN(C)S(=O)(=O)c2ccccc2)[C@@H](C)CN([C@@H](C)CO)C(=O)c2cc(NS(=O)(=O)c3cn(C)cn3)ccc2O1` stands “inactive”; under `COCCNC(=O)C[C@H]1CC[C@@H]2[C@H](COC[C@H](O)CN2C(=O)Nc2ccc3c(c2)OCO3)O1`, “inactive”; under `COc1ccc(-n2nc(CCC(=O)N(C)O)cc2-c2ccc(Cl)cc2)cc1`, “inactive”. The value for `CN1CCN(C(=O)C[C@H]2CC[C@@H]3[C@H](COC[C@H](O)CN3C(=O)Nc3ccc4c(c3)OCO4)O2)CC1` was “inactive”; that for `C[C@@H]1CN([C@H](C)CO)C(=O)Cc2cc(NS(=O)(=O)c3ccccc3)ccc2O[C@H]1CN(C)Cc1ccc(-c2ccccc2)cc1` was “active”; that for `CO/N=C(\C(=O)N[C@@H]1C(=O)N2C(C(=O)O)=C(C)CS[C@H]12)c1csc(N)n1` was “inactive”.

`C[C@@H]1CN([C@H](C)CO)C(=O)Cc2cc(NC(=O)Nc3ccc(C(F)(F)F)cc3)ccc2O[C@H]1CN(C)C(=O)Nc1cccc2ccccc12`: the cytotoxicity call is “inactive”. The value for `CS(=O)(=O)Nc1ccc2c(c1)[C@@H]1C[C@@H](CC(=O)NCc3ccc(-c4ccccc4)cc3)O[C@@H](CO)[C@@H]1O2` was “active”; that for `Cc1ccc(S(=O)(=O)Nc2ccc3c(c2)CC(=O)N([C@H](C)CO)C[C@@H](C)[C@@H](CN(C)Cc2ccc(C(F)(F)F)cc2)O3)cc1` was “active”; that for `CCOC(=O)[C@H]1C/C=C/C[C@H](C(=O)OCC)C(=O)O[C@H]2[C@@H](OC)O[C@H](CO)[C@@H](OC(=O)Nc3ccc(OC)cc3)[C@@H]2OC1=O` was “inactive”. Under `O=C1OC2(c3ccccc31)c1cc(I)c(O)c(I)c1Oc1c2cc(I)c(O)c1I` stands “active”.
